The text below walks through data of ChEMBL document CHEMBL3433997, “St. Jude Leishmania screening dataset” (2016).

Each structure is given as a SMILES string.

This assay has as its target Glucose transporter (Leishmania mexicana) (UniProt O61059). The assay is described as follows: ST_JUDE_LEISH: Cytotoxicity at 2uM final concentration against transgenic Leishmania Mexicana promastigotes LmGT2 that are glucose transport deficient and complemented with the L. Mexicana glucose transporter 2. Activity is measured by DNA content using SYBR green in vitro. It counts as functional.
As for `FC(F)(F)Oc1ccc(-c2cnc3ccc(NCc4ccncc4)nn23)cc1`, the inhibition was -1.87%.

Turning to `COc1ccc(-c2ccc(NC(=O)c3cccc(C#N)c3)cc2)cc1CN1CCCC(C(N)=O)C1` (stereo not given), the inhibition is 5.2%.

Regarding `CCNc1cc(-c2cccc(OC)c2)nc(Nc2ccc(F)cc2)n1`, the inhibition was found to be 2.87%.

On to `Cc1ccccc1C1CCN(C2CCC(NC(=O)c3csc(-c4cccc(Cl)c4)n3)CC2)CC1` (stereo not given), for which the inhibition came out at 8.46%.

Take `CCCCCCCNCCNc1cc(C)nc2ccccc12`: the inhibition was determined as 2.79%.

On to `CCC(CCON1C(N)=NC(N)=NC1(C)C)c1ccc(Cl)c(Cl)c1` (stereo not given), for which the inhibition came out at 3.3%.

In the case of `COCCOc1cccc(CN2CCC(c3cc4nc(C)cc(C(F)(F)F)n4n3)C2)c1` (stereo not given), the inhibition turned out to be 0.83%.

Consider `CCCc1ccc(NC(=O)c2ccc(CN3CCCN(Cc4cccc(O)c4)CC3)cc2)cc1`, for which the inhibition is 3.95%.

`O=C(NCCN1CCC(NC(=O)c2ccc(-c3ccccn3)s2)CC1)c1ccc(Cl)c(Cl)c1`: the inhibition came to 4.43%.

Turning to `COc1ccc2nccc([C@@H](O)CN3CCC(NCCOc4ccncc4)CC3)c2c1`, the inhibition was -0.87%.

With `Cc1ccc(Nc2nc(N/N=C/c3ccccc3[N+](=O)[O-])nc(Nc3ccc([N+](=O)[O-])cc3)n2)cc1C`, the inhibition was found to be 5.3%.

Consider `CN(CCCNc1ccc(C(=O)Nc2ccc(C(F)(F)F)cc2)cc1[N+](=O)[O-])Cc1ccccc1`, for which the inhibition was -3.45%.

Consider `O=C(Nc1ccc(Oc2ccccc2)cc1)N(Cc1ccc(-c2ccc(CN3CCNCC3)cc2)cc1)C1CCN(Cc2ccccc2)CC1`, for which the inhibition is -0.33%.

Regarding `NC(=O)C1Cc2ccccc2CN1CC(=O)Nc1ccccc1Sc1ccccc1` (stereo not given), the inhibition amounted to 2.18%.

Turning to `CC(=O)Nc1ccc(COc2ccc(Nc3ccnc4cc(-c5ccccn5)ccc34)cc2)cc1`, the inhibition stood at 1.17%.

For `CC(=O)Nc1ccc(OCCCCN(Cc2ccccc2OC(F)(F)F)c2ccc(C(F)(F)F)c(C#N)c2)c(Cl)c1`, the inhibition stood at 7.95%.

Take `Cc1ccc(NC(=N)Nc2ncccc2OCc2c(F)cccc2Cl)cc1`: the inhibition came out at 5.56%.

On to `COc1cc2c(cc1OC)CC(NCc1ccc(-c3ccc4nc[nH]c4c3)cc1)C2`, for which the inhibition was determined as 4.38%.

Turning to `CC(C)c1ccc(N(CC(=O)N/N=C/c2ccc(C(F)(F)F)cc2)S(=O)(=O)c2ccc(C(F)(F)F)cc2)cc1`, the inhibition turned out to be 3.25%.

For `CN1CCN(S(=O)(=O)c2ccc3nccc(Nc4ccc(Oc5ccccc5)cc4)c3c2)CC1`, the inhibition was -1.4%.

Take `N#Cc1cccc(NC(=O)C2=C(CCc3ccc4c(c3)OCO4)NC(=O)NC2c2cccc(C#N)c2)c1` (stereo not given): the inhibition is -0.7%.

On to `COc1ccc(C2CC(c3cccs3)=NN2C(=O)c2ccccc2)cc1OC` (stereo not given), for which the inhibition was 5.57%.

Consider `O=C(Nc1cc(Cl)ccc1O)c1cnn2c(C(F)(F)F)cc(-c3cccs3)nc12`, for which the inhibition was determined as 3.63%.

On to `O=C(Nc1ccc(-c2nc3ccccc3[nH]2)cc1)C1CCCN(CC2CC2)C1` (stereo not given), for which the inhibition was found to be 4.89%.

Take `CC(=O)c1cc(N2CCCC2)ccc1N`: the inhibition worked out at 2.09%.

Regarding `CC(C)Nc1cc(C(=O)N[C@@H](Cc2ccccc2)[C@H](O)CNC2CCOCC2)c(F)c(N2CCCCS2(=O)=O)c1`, the inhibition amounted to 4.99%.

`O=C(/C=C/c1cccc2c1OCO2)Nc1ccnc2ccncc12`: the inhibition is 1.89%.

Turning to `CCc1ccc(C2CCN(CCCCNC(=O)c3ccc(-c4ccc(C#N)cc4)cc3)CC2)c(OCCO)c1`, the inhibition is 1.5%.

As to `CCCCc1ccc(NC(=O)Nc2ccc3c(c2)CCNCC3)cc1`, the inhibition stood at 1.65%.

Take `O=c1cc(NCCCNCc2ccc(C(F)(F)F)cc2F)[nH]c2ccccc12`: the inhibition is -0.34%.

With `CCNc1cc(C(=O)N[C@@H](Cc2cccc(Cl)c2)[C@H](O)CNC(C)CCCC(C)C)cc(N2CCCCS2(=O)=O)c1` (stereo not given in full), the inhibition was -4.25%.

As for `COC(=O)c1ccc(-c2ccc(-c3cccnc3)cc2C)cc1`, the inhibition turned out to be 74.1%.

For the compound `Cc1cccc2nc(-c3ccc(-c4ccc(CNCC(C)C)cc4)cc3)[nH]c12`, the inhibition turned out to be 8.18%.

On to `O=[N+]([O-])c1cc2c(cc1C=NNc1nc(=Nc3ccccc3)[nH]c(=Nc3ccccc3)[nH]1)OCO2`, for which the inhibition is -2.69%.

Take `CC(C)Cn1cc2c(ccc3nc(N)nc(N)c32)n1`: the inhibition amounted to 0.32%.

Regarding `CCCCCCCCCCS(=O)(=O)N[C@H](COCc1cccc(Oc2ccccc2)c1)COP(=O)(O)OC`, the inhibition is -1.2%.

`Brc1ccsc1-c1nc(NCCC(c2ccccc2)c2ccccc2)no1`: the inhibition amounted to 0.06%.

Regarding `Oc1cccc(Nc2nc(NCC3CCCO3)c3ccccc3n2)c1` (stereo not given), the inhibition was 9.1%.

On to `COc1ccc2c(NN=Cc3ccccc3F)ccnc2c1`, for which the inhibition is 2.7%.

In the case of `CCCCCN1CCC(NS(=O)(=O)c2ccc(C(=O)Nc3cccc(C(F)(F)F)c3)cc2)C1` (stereo not given), the inhibition turned out to be 2.26%.

By inhibition is commonly meant the relative decrease from the control value, in per cent.
